Assay results reported in the supplement of paper PMC12067093, “Discovery and optimisation of a covalent ligand for TRIM25 and its application to targeted protein ubiquitination” (Chemical Science, 2025).
About 21,000 targets were measured; listed, in parts, are those with the largest changes and a random draw of the rest.

Compound: CC1Cc2ccccc2N1C(=O)C1CCCN(C1)C(=O)CCl (mixture of isomers) [TRIM25 ligand 11 (diastereomer mixture)]
Experiment: probe-labelled cysteine peptide fold change vs DMSO (competition) (log2 fold change); higher = less target engagement (more negative = stronger competition)
Conditions: THP-1, incubation time: 4 h
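Further: competitive chemoproteomic profiling in live THP-1 cells with an iodoacetamide desthiobiotin (IA-DTB) probe, comparing probe-labelled peptide intensities in compound-treated cells against DMSO-treated controls.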

Sequence of UniProt O60216 (O60216 whole entry, looked up): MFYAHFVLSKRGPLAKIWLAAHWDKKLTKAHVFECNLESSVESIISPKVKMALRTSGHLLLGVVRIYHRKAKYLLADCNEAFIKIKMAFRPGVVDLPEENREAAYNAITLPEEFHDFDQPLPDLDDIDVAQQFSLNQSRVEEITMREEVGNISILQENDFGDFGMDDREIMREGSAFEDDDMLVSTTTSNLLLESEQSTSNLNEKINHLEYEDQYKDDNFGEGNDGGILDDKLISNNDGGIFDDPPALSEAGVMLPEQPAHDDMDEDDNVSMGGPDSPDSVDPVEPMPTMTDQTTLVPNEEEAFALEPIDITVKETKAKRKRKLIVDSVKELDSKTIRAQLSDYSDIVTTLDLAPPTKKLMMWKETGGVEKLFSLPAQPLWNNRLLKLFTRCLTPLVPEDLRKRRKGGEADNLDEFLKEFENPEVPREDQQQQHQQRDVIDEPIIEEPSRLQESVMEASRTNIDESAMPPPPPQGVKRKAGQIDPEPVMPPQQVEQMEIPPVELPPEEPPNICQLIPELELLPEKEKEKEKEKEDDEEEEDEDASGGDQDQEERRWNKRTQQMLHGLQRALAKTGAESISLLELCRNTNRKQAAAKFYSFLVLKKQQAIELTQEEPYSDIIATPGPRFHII
Sequence of UniProt Q15008 (Q15008 whole entry, looked up): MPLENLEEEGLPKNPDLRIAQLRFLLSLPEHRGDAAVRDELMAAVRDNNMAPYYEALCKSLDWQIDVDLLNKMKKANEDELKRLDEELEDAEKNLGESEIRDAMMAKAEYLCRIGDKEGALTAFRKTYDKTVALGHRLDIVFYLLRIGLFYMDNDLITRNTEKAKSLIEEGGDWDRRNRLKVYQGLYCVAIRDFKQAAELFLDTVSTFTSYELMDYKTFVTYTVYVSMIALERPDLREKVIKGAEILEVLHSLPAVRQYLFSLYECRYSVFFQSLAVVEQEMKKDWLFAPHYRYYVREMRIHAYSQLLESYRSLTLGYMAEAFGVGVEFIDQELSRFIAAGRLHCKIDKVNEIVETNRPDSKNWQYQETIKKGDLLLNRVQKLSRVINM
Sequence of UniProt Q9NW64 (Q9NW64 whole entry, looked up): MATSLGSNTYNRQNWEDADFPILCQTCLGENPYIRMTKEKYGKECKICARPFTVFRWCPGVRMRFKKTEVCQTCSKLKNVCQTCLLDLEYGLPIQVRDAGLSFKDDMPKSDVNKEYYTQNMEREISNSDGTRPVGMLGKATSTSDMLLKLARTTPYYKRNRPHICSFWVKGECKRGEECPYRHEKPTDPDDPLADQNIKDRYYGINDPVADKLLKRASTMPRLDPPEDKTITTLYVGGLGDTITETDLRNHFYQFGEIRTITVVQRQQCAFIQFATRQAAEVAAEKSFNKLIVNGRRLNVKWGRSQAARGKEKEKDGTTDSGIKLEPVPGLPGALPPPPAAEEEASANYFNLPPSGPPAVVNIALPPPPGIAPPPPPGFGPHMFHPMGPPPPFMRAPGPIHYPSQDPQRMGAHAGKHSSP
Sequence of UniProt P62834 (P62834 whole entry, looked up): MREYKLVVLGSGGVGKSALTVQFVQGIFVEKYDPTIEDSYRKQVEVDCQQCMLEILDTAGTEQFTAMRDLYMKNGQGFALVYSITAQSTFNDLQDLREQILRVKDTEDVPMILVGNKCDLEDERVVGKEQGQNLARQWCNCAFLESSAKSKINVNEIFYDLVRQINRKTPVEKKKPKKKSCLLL
Sequence of UniProt Q9H4A4 (Q9H4A4 whole entry, looked up): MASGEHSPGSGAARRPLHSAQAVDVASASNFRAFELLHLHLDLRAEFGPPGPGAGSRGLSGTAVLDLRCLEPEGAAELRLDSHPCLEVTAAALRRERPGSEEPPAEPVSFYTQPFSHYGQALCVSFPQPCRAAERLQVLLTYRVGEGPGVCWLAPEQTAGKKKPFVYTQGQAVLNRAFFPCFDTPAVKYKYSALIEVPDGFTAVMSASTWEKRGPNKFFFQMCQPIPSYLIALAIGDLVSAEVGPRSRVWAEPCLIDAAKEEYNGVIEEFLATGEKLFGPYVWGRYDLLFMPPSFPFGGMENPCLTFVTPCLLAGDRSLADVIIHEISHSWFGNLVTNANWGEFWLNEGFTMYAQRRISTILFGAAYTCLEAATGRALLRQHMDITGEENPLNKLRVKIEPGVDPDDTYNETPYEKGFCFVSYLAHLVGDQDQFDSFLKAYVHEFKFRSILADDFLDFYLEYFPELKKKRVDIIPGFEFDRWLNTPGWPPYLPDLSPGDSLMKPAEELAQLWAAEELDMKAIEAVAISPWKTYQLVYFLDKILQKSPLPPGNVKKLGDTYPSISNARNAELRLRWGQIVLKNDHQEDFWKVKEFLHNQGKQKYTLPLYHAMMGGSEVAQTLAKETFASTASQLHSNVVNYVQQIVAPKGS
Sequence of UniProt Q6NW40 (Q6NW40 whole entry): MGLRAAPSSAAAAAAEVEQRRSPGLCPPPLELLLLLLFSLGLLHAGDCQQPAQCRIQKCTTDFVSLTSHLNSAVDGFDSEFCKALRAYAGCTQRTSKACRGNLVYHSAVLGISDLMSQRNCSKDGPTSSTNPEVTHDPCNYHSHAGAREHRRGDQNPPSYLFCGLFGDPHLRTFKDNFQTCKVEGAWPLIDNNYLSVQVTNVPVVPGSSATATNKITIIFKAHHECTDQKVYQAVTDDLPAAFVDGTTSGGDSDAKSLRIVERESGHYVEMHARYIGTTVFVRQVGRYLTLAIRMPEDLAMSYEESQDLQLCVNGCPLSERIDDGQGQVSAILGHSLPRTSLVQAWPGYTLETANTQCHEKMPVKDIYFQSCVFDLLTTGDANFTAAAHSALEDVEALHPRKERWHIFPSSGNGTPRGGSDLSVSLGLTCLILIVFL
Sequence of UniProt Q3YEC7 (Q3YEC7 whole entry, looked up): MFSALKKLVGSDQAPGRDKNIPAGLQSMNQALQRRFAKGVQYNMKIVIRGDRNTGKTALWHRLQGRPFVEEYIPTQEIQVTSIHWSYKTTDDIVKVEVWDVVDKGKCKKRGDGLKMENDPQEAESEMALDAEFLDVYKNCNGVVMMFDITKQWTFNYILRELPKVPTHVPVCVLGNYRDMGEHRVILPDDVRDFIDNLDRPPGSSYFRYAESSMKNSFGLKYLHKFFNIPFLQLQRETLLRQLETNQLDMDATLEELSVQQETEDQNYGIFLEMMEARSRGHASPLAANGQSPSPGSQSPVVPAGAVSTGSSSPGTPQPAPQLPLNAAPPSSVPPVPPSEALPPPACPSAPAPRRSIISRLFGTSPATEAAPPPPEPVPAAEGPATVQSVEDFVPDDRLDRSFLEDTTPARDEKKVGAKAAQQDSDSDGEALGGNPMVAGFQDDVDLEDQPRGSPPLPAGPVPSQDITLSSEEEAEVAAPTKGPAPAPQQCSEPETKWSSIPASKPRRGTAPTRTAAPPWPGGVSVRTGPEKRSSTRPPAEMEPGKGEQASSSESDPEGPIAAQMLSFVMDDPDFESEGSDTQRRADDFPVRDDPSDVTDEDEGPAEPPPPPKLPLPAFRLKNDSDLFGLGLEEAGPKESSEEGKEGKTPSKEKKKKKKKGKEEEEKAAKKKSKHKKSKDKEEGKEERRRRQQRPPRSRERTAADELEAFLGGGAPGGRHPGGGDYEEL
Sequence of UniProt P35249 (P35249 whole entry, looked up): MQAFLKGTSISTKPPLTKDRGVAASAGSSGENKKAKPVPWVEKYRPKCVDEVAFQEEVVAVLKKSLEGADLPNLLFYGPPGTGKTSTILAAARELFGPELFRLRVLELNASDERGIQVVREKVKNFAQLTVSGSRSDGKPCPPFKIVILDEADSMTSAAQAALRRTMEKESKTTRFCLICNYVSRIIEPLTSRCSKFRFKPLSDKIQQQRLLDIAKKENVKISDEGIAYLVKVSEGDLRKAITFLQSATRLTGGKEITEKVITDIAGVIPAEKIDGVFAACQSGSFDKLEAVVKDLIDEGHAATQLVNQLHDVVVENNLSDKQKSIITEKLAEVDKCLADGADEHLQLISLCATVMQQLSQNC
Sequence of UniProt Q9UJ41 (Q9UJ41 whole entry, looked up): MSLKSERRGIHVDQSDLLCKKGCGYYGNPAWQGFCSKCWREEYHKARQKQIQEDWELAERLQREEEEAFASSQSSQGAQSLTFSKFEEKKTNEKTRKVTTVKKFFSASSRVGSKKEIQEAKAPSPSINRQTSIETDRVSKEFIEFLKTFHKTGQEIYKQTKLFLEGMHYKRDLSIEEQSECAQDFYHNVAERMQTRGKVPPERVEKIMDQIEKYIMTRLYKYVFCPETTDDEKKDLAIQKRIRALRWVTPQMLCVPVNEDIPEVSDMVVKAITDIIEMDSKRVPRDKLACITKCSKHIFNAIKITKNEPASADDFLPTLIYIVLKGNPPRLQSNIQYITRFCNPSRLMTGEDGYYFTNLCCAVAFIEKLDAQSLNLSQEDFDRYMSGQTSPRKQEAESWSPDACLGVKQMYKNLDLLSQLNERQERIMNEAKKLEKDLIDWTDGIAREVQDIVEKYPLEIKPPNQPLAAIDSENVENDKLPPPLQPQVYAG
Sequence of UniProt P84095 (P84095 whole entry, looked up): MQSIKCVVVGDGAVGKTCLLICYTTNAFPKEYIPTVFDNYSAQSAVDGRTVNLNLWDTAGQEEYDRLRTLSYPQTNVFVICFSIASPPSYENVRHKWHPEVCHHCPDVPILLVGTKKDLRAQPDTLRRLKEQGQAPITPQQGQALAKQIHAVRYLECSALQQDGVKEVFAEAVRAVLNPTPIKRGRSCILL
Sequence of UniProt Q9UBS8 (Q9UBS8 whole entry, looked up): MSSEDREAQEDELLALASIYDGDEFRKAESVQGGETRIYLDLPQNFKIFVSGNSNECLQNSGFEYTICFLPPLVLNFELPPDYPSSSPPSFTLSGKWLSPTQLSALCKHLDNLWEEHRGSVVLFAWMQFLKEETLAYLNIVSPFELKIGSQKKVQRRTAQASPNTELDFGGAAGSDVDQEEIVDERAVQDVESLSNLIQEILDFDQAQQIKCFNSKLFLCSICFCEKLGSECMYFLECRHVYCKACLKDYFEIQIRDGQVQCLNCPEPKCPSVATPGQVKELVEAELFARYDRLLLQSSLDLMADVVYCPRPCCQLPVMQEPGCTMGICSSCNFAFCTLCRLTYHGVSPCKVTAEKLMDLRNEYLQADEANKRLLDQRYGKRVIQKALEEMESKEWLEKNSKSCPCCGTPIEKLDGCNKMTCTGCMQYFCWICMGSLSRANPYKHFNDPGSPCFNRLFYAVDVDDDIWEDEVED

Target	probe-labelled cysteine peptide fold change (10 µM)	probe-labelled cysteine peptide fold change (50 µM)
RAD21_O60216_35_AHVFECNLESSVESIISPK (UniProt O60216)	0.0257	0.111
RBM22_Q9NW64_74_TEVCQTCSK (UniProt Q9NW64)	-0.0386	-0.0803
RABGEF1_Q9UJ41_359_RDLSIEEQSECAQDFYHNVAER (UniProt Q9UJ41)	0.648	-0.0585
RABEP1_Q15276_350_IPVVCALTQEESSAQLSNEEEHLDSTR (UniProt Q15276)	-0.0072	-0.0899
PSME1_Q06323_101_KKGEDEDKGPPCGPVNCNEK (UniProt Q06323)	-0.56	-0.596
RAB3GAP1_Q15042_783_HLLPCVIHAAVLK (UniProt Q15042)	-0.107	-0.00935
PSMD6_Q15008_188_VYQGLYCVAIR (UniProt Q15008)	-0.0246	0.231
RANBP2_P49792_3221_ITITECGQI (UniProt P49792)	-0.127	0.249
RABL6_Q3YEC7_172_VPTHVPVCVLGNYR (UniProt Q3YEC7)	0.0329	0.101
RAP1A_P62834_118_DTEDVPMILVGNKCDLEDERVVGK (UniProt P62834)	-0.603	-0.364
PTPN12_Q05209_343_SCLVEGDAK (UniProt Q05209)	0.155	-0.0495
RNPEP_Q9H4A4_85_LDSHPCLEVTAAALR (UniProt Q9H4A4)	0.0713	-0.0588
RANBP3_Q9H6Z4_406_VEVITGEEAESNVLQMQCK (UniProt Q9H6Z4)	0.0311	0.26
RFC4_P35249_180_FCLICNYVSR (UniProt P35249)	-0.16	-0.0464
RPL30_P62888_52_LVILANNCPALR (UniProt P62888)	0.0216	0.142
RAB3GAP1_Q15042_873_FVSCLLEQPEVLVTGAGR (UniProt Q15042)	0.274	0.33
RHOG_P84095_105_WHPEVCHHCPDVPILLVGTKK (UniProt P84095)	-0.292	-0.278
RGMB_Q6NW40_226_ITIIFKAHHECTDQK (UniProt Q6NW40)	-0.5	-0.619
RAI1_Q7Z5J4_899_APLICTK (UniProt Q7Z5J4)	-0.024	-0.376
RCC2_Q9P258_280_GNLYSFGCPEYGQLGHNSDGK (UniProt Q9P258)	0.288	-0.207
RASAL3_Q86YV0_447_LCGALEPALPAQAK (UniProt Q86YV0)	0.119	0.0549
RBM4B_Q9BQ04_31_VLECDIIK<|>RBM4_Q9BWF3_31_VLECDIIK (UniProt Q9BWF3+Q9BQ04)	-0.00323	-0.0431
RANBP3_Q9H6Z4_249_NESSNASEEEACEK (UniProt Q9H6Z4)	0.387	-0.572
RNF14_Q9UBS8_350_LTYHGVSPCK (UniProt Q9UBS8)	0.114	0.116
